Measured values: PubChem BioAssay AID525 (The Scripps Research Institute Molecular Screening Center, 2006)
Hit rate of the full screen: of about 65,000 compounds, about 360 (0.55%) were called active.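 Rule for the calls: active = inhibition above the mean inhibition of all tested compounds plus 3 SD (cut at about 48% in these data); inactive = the rest.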 The sample as a whole holds a higher share of actives than the screen did.

The molecules below were run against Steroidogenic factor 1 (Homo sapiens) (UniProt Q13285) (assay: suppressors of SF-1 driven luciferase transcription – cell-based, CHO-K1, Gal4-SF-1 LBD, luciferase luminescence, primary screen (AID 525;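 note: 0% = SF-1 transfected cells with DMSO and 100% = mock-transfected cells lacking SF-1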)). Settings: CHO-K1 Gal4-SF-1 LBD luciferase reporter; at 10 µM; stronger effect = higher value.
Sequence of Steroidogenic factor 1 (Homo sapiens) (Q13285 whole entry, looked up, the tested form may be a part): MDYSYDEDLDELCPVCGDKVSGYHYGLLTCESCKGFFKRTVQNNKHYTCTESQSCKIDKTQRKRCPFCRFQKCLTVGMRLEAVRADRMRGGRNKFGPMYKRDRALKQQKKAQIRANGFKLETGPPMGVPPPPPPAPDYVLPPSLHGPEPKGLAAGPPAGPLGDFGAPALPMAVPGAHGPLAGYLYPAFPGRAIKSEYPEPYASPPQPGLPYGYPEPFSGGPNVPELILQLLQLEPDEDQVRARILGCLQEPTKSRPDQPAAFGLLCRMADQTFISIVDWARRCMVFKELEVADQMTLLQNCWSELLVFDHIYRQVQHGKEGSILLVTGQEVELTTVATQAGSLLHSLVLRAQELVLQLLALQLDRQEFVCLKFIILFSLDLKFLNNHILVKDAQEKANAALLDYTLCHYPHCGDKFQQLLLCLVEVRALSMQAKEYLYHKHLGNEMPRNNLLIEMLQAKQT

inhibition, active:
CC1CCCCN1S(=O)(=O)c1ccc(C(=O)Nc2nnc(-c3cccs3)o2)cc1 (stereo not given) 49.4%, CC[C@]1(O)CC2CN(CCc3c([nH]c4ccccc34)[C@@](C(=O)OC)(c3cc4c(cc3OC)N(C=O)[C@H]3[C@@](O)(C(=O)OC)[C@H](OC(C)=O)[C@]5(CC)C=CCN6CC[C@]43[C@@H]65)C2)C1 (stereo not given in full) 73.8%, O=C(Oc1ccc(-c2nc(-c3ccccn3)no2)cc1)c1ccccc1 49.6%, COC(=O)c1sc(NC(=O)c2ccc(OC)cc2OC)nc1C 57.8%, Cn1c(-c2ccco2)nc2cc3ccccc3cc21 54.3%

inhibition, inactive:
COc1ccc(-c2noc(-c3cccc(OC)c3OC)n2)cc1OC -100%, CCS(=O)(=O)N1CCC(C(=O)N2CCN(c3ccccc3)CC2)CC1 0.7%, O=C(Cn1cnc2c(cnn2-c2ccccc2)c1=O)NCc1ccccc1 -70.3%, N#Cc1ccc(OCCN2C(=O)NC3(CCSC3)C2=O)cc1 (stereo not given) -12.8%, Fc1ccc2nc(Nc3nc4c(s3)CCCC4)sc2c1 -90%, N#CCCN1CCN(S(=O)(=O)c2ccc(S(=O)(=O)N3CCCC3)cc2)CC1 18%, O=C(c1cccc(C(=O)N2CCN(c3ccc(F)cc3)CC2)c1)N1CCN(c2ccc(F)cc2)CC1 6.4%, Cc1ccc(C(=O)Nc2nnc(-c3cccs3)s2)cc1C -80.9%, Cc1cccc(NC(=O)CSC(N)=O)c1C 9.5%, CN(Cc1ccccc1)Cc1ccccc1F 9.2%, COc1ccc2c(c1)CCc1c(C(=O)N3CCCC3)noc1-2 -55.3%, CC1CN(c2cc(=O)n(Cc3ccc(F)cc3)c(=O)[nH]2)CC(C)O1 (stereo not given) -7.1%, Cn1nnc2cc(C(=O)NCCC3=CCCCC3)ccc21 -49.9%, COc1ccc(OC)c(CNC(=O)C2CCCN(c3nc4ccccc4o3)C2)c1 (stereo not given) 9.1%, O=C(Nc1ccc(-c2nnc(-c3ccccc3)o2)cc1)C1CCCO1 (stereo not given) -65.9%, O=C(Cn1cc2c(n1)CCCCC2)NCCN1CCOCC1 8.1%, O=C(CN1CCN(c2ccccn2)CC1)NCc1cccs1 -7.1%, CCOc1cccc(C(=O)Nc2cccnc2)c1 -6.7%, O=C(NCc1cn2ccsc2n1)Nc1ccc(Cl)cc1 1.7%, CCOc1ccccc1-n1c(SCC(=O)NCc2ccco2)nnc1-c1ccncc1 6.1%, CCCCOC(=O)c1[nH]c(C)c(C(=O)OC)c1C -77.7%, CCC(=O)Nc1cccc(NC(=O)CSc2nnc(-c3ccc(NS(C)(=O)=O)cc3)n2C)c1 -2.4%, COc1ccc(OCc2ccc(-c3nc4ccccc4c(=O)n3N)o2)cc1 -59%, COc1cccc2sc(Nc3nc(C)c(C(C)=O)s3)nc12 -109%, COc1ccc(NC(=O)Nc2cccc3cccnc23)cc1 -65.5%, CCOc1ccccc1NC(=O)CCc1ccc(C)o1 14.7%, Nc1ncc(-c2cc3ccccc3oc2=O)s1 -79.3%, O=C(NCCc1ccc(Cl)cc1)C1CC(=O)N(C2CCCCC2)C1 (stereo not given) -13.3%, CCOc1cc(S(=O)(=O)NC2CC(C)(C)NC(C)(C)C2)ccc1F -4.6%, CC(=O)c1cc(C#N)c(SCC(=O)C(C)(C)C)nc1C -57.1%, COc1ccccc1Oc1ccc(S(=O)(=O)Nc2cccnc2)cc1 13.8%, COC(=O)c1sc(NC(=O)c2csc3c2CCCC3)nc1C -50.9%, O=C(CSCc1cccs1)N1CCCC1 -60.5%, CCOC(=O)c1c(C(C#N)C#N)cc(C)nc1C -2.3%, Cc1cc(/C=N/n2cnnc2)c(C)n1-c1ccc2ncccc2c1 2.6%, O=C(Nn1cnc2ccccc2c1=O)c1ccc(F)cc1Cl -64.7%, CC(=O)OC(C(=O)NCCc1ccccc1)c1cccnc1 (stereo not given) 4.1%, CCn1c(CSc2nncn2-c2ccc(OC)cc2)nc2cc(S(=O)(=O)N(C)C)ccc21 -10.1%, C=CCN(c1ccc(C(N)=O)cc1)S(C)(=O)=O -14.5%, C[N+]1(CCNC(=O)/C=N/O)CCCCC1 3.2%, CC(C)(C)NC(=O)C(c1ccco1)N(Cc1ccc2c(c1)OCO2)C(=O)Cn1nnc2ccccc21 (stereo not given) -8.6%, O=C(Nc1ccc(Cl)cc1)c1ccsn1 -73.5%, Cc1cc(NC(=O)c2cc(-c3cccs3)on2)nn1Cc1ccc(Cl)cc1 2.7%, C=CCn1c(=O)c2ccccc2n2c(SCC(=O)N3CCCc4ccccc43)nnc12 8.4%, Cn1c(=O)c2c(nc(SCCNS(=O)(=O)c3ccccc3)n2C)n(C)c1=O 13.3%, Cc1cccc(CC(=O)Nc2c3c(nn2-c2cccc(Cl)c2)CS(=O)C3)c1 (stereo not given) 13.6%, COC(=O)c1cc(C(=O)CSc2nc(C)cc(C)n2)ccc1O 11.2%, O=C(CSc1nnc2ccccn12)c1ccccc1 -55.3%, O=C(NCc1ccccn1)Nc1ccc(F)cc1 -14.7%, C/C(=C\c1ccco1)C1Nc2cccc3cccc(c23)N1 1.5%, CSCC[C@H](NC(=O)NCCc1ccc(F)cc1)C(=O)O -3.2%, CCOC(=O)N1CCN(CC(=O)Nc2cc(C)nn2-c2nc3ccccc3s2)CC1 -0.5%, Cc1cc(NC(=O)CCC(=O)N(c2ccccc2)C(C(=O)NC2CCCC2)c2ccncc2)no1 (stereo not given) -9.4%, CC(C)Cc1cc(C(=O)NCCc2ccccc2)no1 -80.7%, CC1CSc2nnc(CCc3ccccc3)n21 (stereo not given) 3.6%, CCc1nnc(NC(=O)c2cccs2)s1 -50%, OCCCNC(c1ccccc1)c1ccc(O)cc1 (stereo not given) -6.6%, COC(=O)Cn1cc(C(=O)c2cccs2)c2ccccc21 2.8%, Cc1cccc(-c2noc(-c3ccc(F)cc3)n2)c1 -77.6%, CCCOC(=O)Nc1ccccc1C(N)=O -2.2%
